High-throughput results as filed in PubChem BioAssay.
A selection: hits, their analogues and other compounds. The true share with any hit is near 6.7%.
C diff HTS = C. difficile growth inhibitors, primary screen, HTS; Clostridium difficile clinical isolate growth, OD600, 24 h; hits give low values; hit rate 0.25% among 86,000; AID 1259249, 2017; growth activity, negative = inhibition, % at 16 µg/mL (by protocol);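 active = mean growth activity at or below -80% and every replicate also at or below -80%; inconclusive = mean at or below -80% but some replicate above -80%; inactive = mean growth activity above -80%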
T cruzi growth-1 = T. cruzi intracellular proliferation inhibitors, primary screen, cell-based, beta-gal Tulahuen parasites, NIH3T3 host, luminescence; hit rate 5.9% among 77,000; inhibition, % at 8.34 µM; T. cruzi beta-gal in NIH3T3, GalScreen luminescence, 90 h; AID 624255, 2012;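 active = mean inhibition above about 93%, with at least 55% of replicates each passing it, limit read from the data, passing the limit was not always enough; inconclusive = only one of those two conditions holds; inactive = neither condition holds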
Pf Dd2 inh = P. falciparum Dd2 growth inhibitors, primary screen, SYBR Green fluorescence, single dose replicates; 72 h; hits give low values; activity change, % at 10 µM; hit rate 2.3% among 94,000; AID 1159554, 2015; in the data active = activity change below about -80%; inconclusive = no clear call, values can overlap the other calls
T cruzi growth-2 = T. cruzi intracellular proliferation inhibitors, confirmation, cell-based, NIH3T3 host, beta-gal parasite, luminescence, cherry-pick | shares compounds with T cruzi growth-1 | inhibition, % at 8.35 µM | hit rate 72% among 5,600 | T. cruzi beta-gal in NIH3T3, GalScreen luminescence, 90 h;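 active = mean replicate inhibition above about 95% and at least 55% of replicates individually reaching it, limit read from the data; inconclusive = only one of the two criteria is met; inactive = neither criterion is met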
T cruzi growth-3 = inhibitors of intracellular T. cruzi replication, confirmation, NIH3T3 host cells, beta-gal parasites, cherry-pick, set 2; shares compounds with T cruzi growth-1; T. cruzi beta-gal in NIH3T3, GalScreen luminescence, 90 h; inhibition, % at 2.09 µM; hit rate 21% among 5,600; AID 651740, 2012;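 active = mean inhibition above about 95%, with at least 55% of replicates also reaching it, limit read from the data; inconclusive = meets just one of the two conditions; inactive = meets neither condition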
3T3 cytotox = cytotoxicity in mouse NIH/3T3 fibroblasts, confirmation, cytotoxicity control for T. cruzi proliferation inhibitor project, cell-based, cherry-pick, single point. shares compounds with T cruzi growth-1. NIH/3T3 viability, CellTiter-Glo ATP luminescence, 90 h. cytotoxicity (signal decrease), % at 8.35 µM. hit rate 14% among 5,600. AID 651742, 2012;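 active = mean signal decrease across replicates above about 35% based on untreated-well scatter, with enough replicates individually passing, limit read from the data; inconclusive = no rule stated though some were filed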
NIH3T3 tox 2 = NIH/3T3 fibroblast cytotoxicity, confirmation, cytotoxicity control, cell-based, cherry-pick, single point, set 2 | hit rate 56% among 5,600 | NIH/3T3 viability, CellTiter-Glo ATP luminescence, 90 h | inhibition, % at 24.9 µM | shares compounds with T cruzi growth-1;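 active = mean loss of cell viability signal at or above a set limit, and enough replicates individually reaching it; inconclusive = meets only the mean limit or only the replicate share; inactive = meets neither condition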
A number is an active result; i = inactive; ? = inconclusive; nt = no result shown.

SMILES	C diff HTS	T cruzi growth-1	Pf Dd2 inh	T cruzi growth-2	T cruzi growth-3	3T3 cytotox	NIH3T3 tox 2
C[C@@H]1CCCCO[C@H](CN(C)Cc2ccc3c(c2)OCO3)[C@H](C)CN([C@H](C)CO)C(=O)c2cc(NC(=O)c3ccncc3)ccc2O1	i	114	i	102	i	i	i
CCC(=O)N1CCC2(CC1)CN(C(=O)Nc1ccccc1F)[C@H](CO)c1c2c2ccc(OC)cc2n1C	i	nt	i	nt	nt	nt	nt
CC(C)NC(=O)N1CCCCN2[C@H](CO)[C@H](c3ccc(C#Cc4ccccc4)cc3)[C@@H]2C1	i	114.7	i	108.9	i	41.5	62.2
C[C@@H]1CN([C@H](C)CO)C(=O)c2cccc(NC(=O)C3CC3)c2O[C@H]1CN(C)C(=O)Nc1ccc(C(F)(F)F)cc1	i	i	i	nt	nt	nt	nt
C[C@@H]1CN([C@@H](C)CO)C(=O)c2cc(NC(=O)Nc3ccc(C(F)(F)F)cc3)ccc2O[C@@H](C)CCCCO[C@H]1CN(C)C(=O)C1CCCCC1	i	119	i	108	111	i	i
COc1ccc(NC(=O)Nc2ccc3c(c2)C(=O)N([C@@H](C)CO)C[C@@H](C)[C@H](CN(C)C(=O)C2CCCCC2)OCCCC[C@H](C)O3)cc1	i	i	i	nt	nt	nt	nt
C[C@@H]1CN([C@H](C)CO)C(=O)c2cccc(N(C)C)c2O[C@H]1CN(C)Cc1ccccc1	i	i	i	nt	nt	nt	nt
COc1ccc(NC(=O)N[C@@H]2CC[C@H](CC(=O)NC3CCCCC3)O[C@H]2CO)cc1	i	nt	i	nt	nt	nt	nt
O=C(C1CCOCC1)N1C[C@@H]2[C@H](c3ccccc31)[C@H](CO)N2C(=O)Nc1cccc(F)c1	i	i	i	nt	nt	nt	nt
C[C@@H]1CN([C@H](C)CO)C(=O)c2cc(NC(=O)Nc3ccc(F)cc3)ccc2O[C@@H](C)CCCCO[C@H]1CN(C)C(=O)Nc1ccccc1	nt	i	i	nt	nt	nt	nt
C[C@@H]1CN([C@@H](C)CO)C(=O)c2cc(C#Cc3ccccc3F)cnc2O[C@H]1CN(C)C(=O)Cc1ccccc1	i	119.8	i	111.2	105.7	i	?
COc1cccc(S(=O)(=O)N(C)C[C@H]2Oc3cc(C#CCC(C)C)ccc3S(=O)(=O)N([C@H](C)CO)C[C@H]2C)c1	i	?	i	97	115	i	74
C[C@@H]1CN([C@H](C)CO)C(=O)c2cc(NC(=O)Nc3cccc4ccccc34)ccc2O[C@H]1CN(C)C(=O)Nc1ccc(C(F)(F)F)cc1	i	i	i	nt	nt	nt	nt
COCC#Cc1ccc([C@@H]2[C@H](CO)N3CCCCN(Cc4cccnc4)C[C@@H]23)cc1	i	i	i	nt	nt	nt	nt
COc1cccc(S(=O)(=O)N[C@@H]2CC[C@H](CC(=O)NC3Cc4ccccc4C3)O[C@@H]2CO)c1	nt	i	i	nt	nt	nt	nt
CCC(=O)N(C)C[C@H]1Oc2cc(C#CC3CCCCC3)ccc2S(=O)(=O)N([C@@H](C)CO)C[C@@H]1C	i	i	i	nt	nt	nt	nt
CO[C@@H]1CN(C)C(=O)c2cc(NC(=O)NC3CCCCC3)ccc2OC[C@@H](C)N(C(C)=O)C[C@@H]1C	i	i	i	nt	nt	nt	nt
C[C@@H]1CN([C@@H](C)CO)C(=O)c2cc(NC(=O)Nc3ccc(F)cc3)ccc2O[C@@H](C)CCCCO[C@@H]1CN(C)S(=O)(=O)c1ccccc1	i	103.2	-83.9	i	i	i	i
C[C@H]1CN([C@@H](C)CO)C(=O)c2ccccc2-c2ccccc2CO[C@H]1CN(C)C(=O)Nc1ccnc(N2CCOCC2)c1	i	105	i	101	i	i	33
O=C(CCN1CCCCC1)NCC[C@@H]1CC[C@H](NS(=O)(=O)c2cccc(F)c2)[C@H](CO)O1	i	i	i	nt	nt	nt	nt
CC(C)C#Cc1ccc2c(c1)O[C@H](CN(C)C)[C@@H](C)CN([C@H](C)CO)S2(=O)=O	i	nt	i	nt	nt	nt	nt
Cc1ccc(S(=O)(=O)Nc2ccc3c(c2)CC(=O)N([C@H](C)CO)C[C@H](C)[C@H](CN(C)Cc2ccc4c(c2)OCO4)O3)cc1	i	i	i	nt	nt	nt	nt
C[C@H]1CN([C@@H](C)CO)C(=O)c2cc(C#CC3CCCCC3)cnc2O[C@@H]1CN(C)C	i	i	i	nt	nt	nt	nt
CCCNC(=O)[C@H]1[C@H](CO)[C@H]2Cn3c(ccc(-c4ccccc4F)c3=O)[C@@H]1N2CC1CC1	i	i	i	nt	nt	nt	nt
CN1C(=O)c2cc(NC(=O)C3CCOCC3)ccc2OC[C@H]2O[C@@H](CC(=O)NCc3ccc4c(c3)OCO4)CC[C@@H]21	i	i	nt	nt	nt	nt	nt
SMILES	C diff HTS	T cruzi growth-1	Pf Dd2 inh	T cruzi growth-2	T cruzi growth-3	3T3 cytotox	NIH3T3 tox 2
N#C[C@H]1[C@@H](c2ccccc2)[C@H](CO)N1S(=O)(=O)c1cccc(F)c1	i	i	i	nt	nt	nt	nt
CN1C(=O)c2cc(NS(=O)(=O)c3cccc(F)c3)ccc2OC[C@@H]2O[C@H](CC(=O)NCCN3CCCCC3)CC[C@@H]21	nt	97.2	i	i	i	i	i
O=C(C1CCC1)N1CC2(C1)[C@H](c1ccccc1)[C@@H](CO)N2Cc1ccccc1F	i	nt	i	nt	nt	nt	nt
COC(=O)C[C@H]1CC[C@H]2[C@@H](COc3ccc(NC(=O)c4cncs4)cc3C(=O)N2C)O1	i	i	i	nt	nt	nt	nt
COc1ccccc1NC(=O)N1CCCCN2[C@H](C1)[C@H](c1ccc(C#Cc3ccccc3)cc1)[C@@H]2CO	i	114.0	i	103.7	i	i	30.5
CCC(=O)N(C)C[C@@H]1Oc2cc(C#CC3CCCCC3)ccc2S(=O)(=O)N([C@@H](C)CO)C[C@@H]1C	i	?	i	100	i	i	106
Cc1cccc(-c2ccc([C@H]3[C@@H](CO)N4CCCCN(C(=O)c5cccnc5)C[C@@H]34)cc2)c1	i	?	i	108	i	36	i
CC(C)C#Cc1ccc2c(c1)O[C@H](CN(C)C(=O)c1ccccn1)[C@H](C)CN([C@H](C)CO)S2(=O)=O	i	i	i	nt	nt	nt	nt
C[C@@H]1CN([C@@H](C)CO)S(=O)(=O)c2ccc(C#CC3CC3)cc2O[C@@H]1CN(C)C(=O)c1cccc(F)c1	i	nt	i	nt	nt	nt	nt
C[C@H](CO)N1C[C@H](C)[C@@H](CN(C)S(C)(=O)=O)Oc2cc(C#Cc3ccc(F)cc3)ccc2S1(=O)=O	i	106	i	109	i	i	52
CO[C@@H]1CN(C)C(=O)c2cc(NC(=O)Nc3ccc(F)cc3)ccc2OC[C@H](C)NC[C@H]1C	i	i	i	nt	nt	nt	nt
COc1ccc2c3c(n(C)c2c1)[C@@H](CO)N(C(=O)CN(C)C)CC31CCN(C(=O)CN(C)C)CC1	i	nt	i	nt	nt	nt	nt
